Source: PubChem
uPA generation: qHTS for Inhibitors of Cell Surface uPA Generation. cell surface uPA generation assay, qHTS. Potency, µM (doses to about 38.3 µM), inactives show top-dose activity change, negative = inhibition, usual class: inhibitors. 0.31% of 330,000 active. AID 540303, 2011; active = well fitted inhibition curve with a large enough effect; inconclusive = small, poorly fitted or top-dose-only effect; inactive = no such curve, though single readings can be large or run the other way; tested in mouse RAW 264.7 cells; note: potency is the fitted concentration of half-maximal effect; % is set by controls: 0 for no effect and ±100 for the full control effect; nearly all actives have a fitted effect of over 55% in size
Sfp inh: qHTS Assay for Inhibitors of Bacillus subtilis Sfp phosphopantetheinyl transferase (PPTase) | 4'-phosphopantetheinyl transferase ffp (Bacillus subtilis), Q9F4F7 | Biochemical Sfp PPTase activity, qHTS | Potency, µM, for inactives: largest response in the series, negative = inhibition, hits mostly inhibitors | 3.5% of 310,000 active | AID 1490, 2009;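 note: the enzyme is Sfp with the accession as filed and its product quenches rhodamine fluorescence; potency is the fitted concentration of half-maximal effect; 0% = enzyme reaction without inhibitor and -100% = no enzyme wells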
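Fluorescence-quenching assay: 15 nM Sfp-PPTase preincubated 15 min at room temperature with compound, then 5 uM rhodamine-CoA and 12.5 uM BHQ-2-labelled YbbR peptide added. Fluorescence (ex 525/em 598 nm) read at start and after 30 min; difference gives rate.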
ClpP mod: qHTS Assay for Activators of ClpP | ATP-dependent Clp protease proteolytic subunit (Bacillus subtilis (strain 168)), P80244 | 1.9% of 340,000 active | AID 651965, 2013 | purified B. subtilis ClpP, FRET peptide cleavage, 20 min | Potency, µM (top dose mostly 57.5 µM), for the others: at the top dose activity change, negative = active; active = well fitted falling curve with a large enough effect; inconclusive = small, poorly fitted or top-dose-only effect; inactive = no such curve, though single readings can be large or run the other way; note: potency is the fitted concentration of half-maximal effect; the source files actives as falling curves though it sought activators and does not explain the sign; nearly all actives have a fitted effect of over 65% in size
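ClpP 10 microg/mL final, pH 8 Tris/KCl buffer with BSA, glycerol, Tween-20; compound pinned in; FRET-FV substrate; RT 20 min; Ex320/Em430; ΔFRET vs ADEP 5.8 microM, DMSO, no enzyme.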
TCR activator: Activators of T cell receptors: qHTS campaign. 330,000 tested, under 10 active. Potency, µM (series often up to 9.22 µM), for the others: at the top dose activation of IL-2 secretion, most hits filed as activators. primary human leukocytes, anti-CD3, IL-2 HTRF, 48 h; note: % of control where 0% means no effect
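IL-2 produced over 48 hr by a-CD3 bead-stimulated primary human leukocytes exposed to compounds was detected with a homogeneous time-resolved FRET immunoassay, 665nm acceptor signal after 320nm excitation.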
Numbers without * were called inactive; u = inconclusive; x = no result shown; [ ] = dose if it differs, or a comment. Only some compounds are listed: those with a hit (about 4.2% of all), similar ones and a draw of the others. Unless noted, calls come from the whole dose curve; as a rule, active = well fitted curve in the direction sought with a large enough effect; inconclusive = small, poorly fitted or top-dose-only effect, or another doubt; inactive = no such curve, though single readings can be large; an effect the other way counts as inactive or inconclusive.

SMILES | uPA generation | Sfp inh | ClpP mod | TCR activator
Cn1c(N)c(C#N)c(C#N)c1-c1ccccc1 | 0% | -3% | -30% | -1%
CCOc1ccc(CCNC(=O)CN2N=C(c3ccccc3)CCC2=O)cc1OCC | x | x | 2% | x
O=S(=O)(NCCc1ccccc1)c1cccs1 | 2% | 4% | x | 2%
COc1ccc(OC)c(C2CC(=O)N(c3cccc(C)c3)C3=C2C(=O)OC3)c1 (stereo not given) | x | x | -1% | x
COc1ccc(-c2nc3c(c4c2C[C@H](c2ccccc2)OC4)CN(S(=O)(=O)c2ccc(NC(C)=O)cc2)CC3)c(C)c1 | x | 8% | x | x
N#Cc1cccc(-c2nccc(NCc3cccnc3)n2)c1 | x | 2% | x | x
Cc1nn2c(N3CCN(c4ccccn4)CC3)cc(C(C)C)nc2c1-c1ccccc1 | 4% | 7% | 28µM* | -7%
Cc1ccc(N2CC(NC(=O)c3cc4ccccc4o3)CC2=O)cc1C (stereo not given) | x | x | -1% | x
N#CC1=C(S)N(c2ccccc2)C(c2ccc(-c3cc(Cl)ccc3Cl)o2)NC1=O (stereo not given) | -16% | 28µM* | -3% | -3%
Cc1cc(C)c(NC(=O)COC(=O)Cn2nc(-c3ccccc3)oc2=O)c(C)c1 | 5% | x | 22µM* | 1%
CCCCCn1c(=O)[nH]c2cc(C(=O)NCCCN(CC)CC)ccc2c1=O | -8% | 6% | 28µM* | x
COC(=O)C1=C(O)/C(=C\c2ccc(CNS(=O)(=O)c3ccc(Cl)cc3)o2)N=C1C | 2% | 35µM* | -2% | -4%[46.1 µM]
CCC(=O)NC(=S)Nc1ccccc1F | 2% | 11% | 13µM* | 6%
O=C(Nc1sc2c(c1C(=O)c1ccc(Cl)cc1)CCCC2)c1cccnc1 | x | 32µM* | 1% | 2%
CCC(=O)Nc1cccc(-c2cn3ccccc3n2)c1 | 3% | 8% | 10µM* | 2%[46.1 µM]
CCC[n+]1c2ccccc2cc2ccccc21 | -16% | 50µM* | x | 1%
Cc1c(C(=O)O)sc2nc3n(c(=O)c12)CCCCC3 | 0% | 21% | 1% | 0%
CCc1ccc(OCC(O)CN2CCC(CN3C(=O)c4cccc5cccc(c45)C3=O)CC2)cc1 (stereo not given) | 3% | 50µM* | -8% | 1%[46.1 µM]
CCCCn1c(=O)nc2n(-c3ccccc3)c3ccccc3cc-2c1=O | x | -16% | 25µM* | 3%
COc1ccc2nc(-n3c(O)c(C4=c5ccccc5=NC4=O)[nH]c3=S)sc2c1 | 0% | 50µM* | -3% | 7%[46.1 µM]
CCc1nnc(NS(=O)(=O)c2ccc(NC(=S)NC(=O)/C=C/c3ccc(OC)cc3)cc2)s1 | -10% | 79µM* | u | 2%[46.1 µM]
Cc1cccn2c(=O)c3cc(C(=O)NC4CCS(=O)(=O)C4)n(Cc4ccccc4)c3nc12 (stereo not given) | 4% | 7% | 4% | -5%
COc1ccc(CCNC(=O)c2cc3c(=O)n(C)c4cc(Cl)ccc4c3s2)cc1OC | x | x | -25% | x
CCc1ccc(-n2nc(C)c3c(C)cc(=O)n(CC(=O)N4CCCc5ccccc54)c32)cc1 | x | x | 0% | x
CC1=CC(=O)C(C(C)C)=C/C1=N/OS(=O)(=O)c1ccccc1 | 4µM* | -27% | -1% | 10%
SMILES | uPA generation | Sfp inh | ClpP mod | TCR activator
CC(=O)Nc1ccc(NC(=O)COc2ccc(-c3ccc(C#N)cc3)cc2)cc1 | 0% | x | u | 7%
CN[C@@H](CCCN=C(N)N)C(=O)N[C@@H](CCCCN)C(=O)N1CCC[C@H]1C(=O)N[C@@H](Cc1c[nH]c2ccccc12)C(=O)N[C@H](C(=O)N[C@H](CC(C)C)C(=O)O)C(C)(C)C | x | 1% | x | x
CN1CCN(c2nc(-c3ccco3)cc(C(F)(F)F)n2)CC1 | x | 1% | -30% | 4%
CCN(CC)S(=O)(=O)c1ccc(N2CCCCC2)c(NC(=O)C2=COCCO2)c1 | 12% | x | -13% | 0%
CCOC(=O)c1ccccc1NC(=O)Cn1c2ncccc2c(=O)n1-c1ccccc1 | x | x | 11µM* | x
O=C(O)/C=C/C(=O)c1ccc2c(c1)NC(=O)CO2 | 0% | 8.9µM* | x | 4%
COc1cccc(C2C=C(Nc3ccccc3)C(=O)N2c2ccccc2)c1 (stereo not given) | 0% | 63µM* | x | -1%[46.1 µM]
CC1=C(C(=O)NCc2cccc(Cl)c2)C2(CCCCCC2)OC1=O | x | x | -3% | x
CC(C)CCOCC(=O)Oc1ccccc1C(=O)O | -2% | 25% | 28µM* | 1%
CCOC(=O)C1=C[C@@H](C(C)C)N(S(=O)(=O)c2ccc(C)cc2)[C@H]1c1ccc(C(F)(F)F)cc1 | x | x | 0% | x
Cn1c(OCC2CCCO2)nc2cc(-c3ccccc3)sc2c1=O (stereo not given) | x | x | -27% | x
CCOc1nc(-c2ccccc2)ccc1-c1noc(COC)n1 | 2% | -29% | 35µM* | -4%[46.1 µM]
Cc1ccc(/C=C/c2nnc(-c3ccccc3)o2)cc1 | 1% | -1% | 32µM* | 0%
NC1=NC(=O)/C(=C\c2cc([N+](=O)[O-])ccc2Cl)S1 | u | -10% | -1% | -5%
Cc1nc2cnc(N(C)C)nc2n(C2CC2)c1=O | x | 26% | x | x
Cc1cc(C)c2[nH]c(=O)c(C(c3nnnn3CC3CCCO3)N3CCC(C)CC3)cc2c1 (stereo not given) | x | -21% | -3% | -2%
Cc1ccc(S(=O)(=O)N(C(=O)c2ccco2)c2cc3sc(=O)oc3c3ccccc23)cc1 | 1% | 8.9µM* | 1% | 7%[46.1 µM]
CCN(CC)CCCN(Cc1cc2ccc(C)c(C)c2[nH]c1=O)C(=O)NC1CCCCC1 | x | 3% | 28µM* | -3%
COc1cccc(C2SCC(=O)N2c2ccc(Cl)cc2)c1OC (stereo not given) | 2% | -1% | 16% | 5%[46.1 µM]
COc1ccc(-c2coc3c(CN4CCCCC4)c(O)c(CN4CCCCC4)c(O)c3c2=O)cc1 | x | 16µM* | x | x
O=C(Cc1ccc(F)cc1)NC1CC(=O)N(c2ccccc2)C1 (stereo not given) | x | x | 1% | x
Oc1ccc(N2CCN(C(c3ccccn3)c3nnnn3C3CCCC3)CC2)cc1 (stereo not given) | -25% | 18µM* | -1% | 3%[46.1 µM]
COc1ccc(Cl)cc1NC(=S)N(Cc1ccccc1C)CC1CCC(C(=O)O)CC1 (stereo not given) | -4% | 56µM* | x | -4%
CC(=O)NNC(=S)NC(=O)c1ccc(C)cc1 | -1% | 23% | x | 3%
COc1cc(-c2cc(OC)c3c(C)oc(C)c3c(=O)c2)ccc1OC(=O)c1ccccc1Cl | x | x | 1% | x
SMILES | uPA generation | Sfp inh | ClpP mod | TCR activator
CCc1nn(C(C)C(=O)NCCc2ccccc2)c(=O)c2cc3occc3n12 (stereo not given) | -3% | 5% | -11% | 2%
CCCCNC(=O)OCC(CC)NC(=O)OC(C)C (stereo not given) | -5% | 5% | 28µM* | -6%
COC(=O)c1cc(Cl)c(NC(=O)C(C)C)cc1OC | 2% | 15% | x | -2%
COc1ccc(Nc2nc(N)c3cc(OC)c(OC)cc3n2)cc1 | x | x | -18% | x
CCOC(=O)c1ccc2ncc(C(=O)OCC)c(Nc3ccc(N4CCOCC4)cc3)c2c1 | 2% | 50µM* | 1% | -52%[46.1 µM]
CC1=NOC(=O)/C1=C\c1ccc(-c2ccc(Cl)c(C(=O)O)c2)o1 | 2% | 56µM* | x | 0%
